The target of assay [1] is POU1 (OCT1 POU domain) (human, UniProt P14859 260-458). The experiment in a line: EMSA-SELEX-seq; no BOB1; 20 mM Tris-HCl pH 7.6, 140 mM NaCl, 10% glycerol, 0.5 mM EDTA, 0.05% Triton X-100, 0.1 mg/mL BSA, 0.1 mg/mL poly(dI-dC), 5 mM DTT, room temperature, 20 min; high values mean tight binding. The following applies: protein: recombinant; dsDNA, one strand shown. Put shortly: (§1)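 Binding preference is the percentage of sequenced 8-mers matching a motif pattern. Tagged POU-domain proteins expressed in E. coli BL21 were purified under denaturing conditions and renatured. For binding, 30 ng protein met 300 ng of a PCR-amplified double-stranded random 35-nt library, with or without 28 ng coactivator protein, in 20 μL Tris–HCl pH 7.6 binding buffer for 20 min at RT. Complex bands were cut from native 6% PAGE, eluted and PCR-amplified over four rounds, then Illumina-sequenced.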
Chain of POU1 (OCT1 POU domain) (P14859 260-458): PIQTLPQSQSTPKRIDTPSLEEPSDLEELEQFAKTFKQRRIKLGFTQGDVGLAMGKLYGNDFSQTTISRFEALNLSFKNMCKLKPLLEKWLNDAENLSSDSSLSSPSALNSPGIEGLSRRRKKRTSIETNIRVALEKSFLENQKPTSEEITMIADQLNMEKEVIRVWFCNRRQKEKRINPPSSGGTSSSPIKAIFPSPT

Assay [2] deals with T1, POU2 (OCT2 POU domain) (human, UniProt P09086 175-386).
T1 sequence: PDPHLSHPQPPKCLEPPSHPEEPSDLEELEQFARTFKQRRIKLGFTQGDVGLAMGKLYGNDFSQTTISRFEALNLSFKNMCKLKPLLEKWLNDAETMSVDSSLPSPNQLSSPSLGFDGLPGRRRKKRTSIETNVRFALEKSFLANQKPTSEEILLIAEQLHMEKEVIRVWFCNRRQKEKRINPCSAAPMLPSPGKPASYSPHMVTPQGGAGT
The description is as above. The settings on record: protein: recombinant; dsDNA, one strand shown. Put shortly: as §1

In assay [3] the target is POU1 (OCT1 POU domain);BOB1 (OBF1, OCA-B) (human;human, UniProt P14859;Q16633 260-458;1-256, |). Kind of assay: EMSA-SELEX-seq; with BOB1 (ternary complex band); 20 mM Tris-HCl pH 7.6, 140 mM NaCl, 10% glycerol, 0.5 mM EDTA, 0.05% Triton X-100, 0.1 mg/mL BSA, 0.1 mg/mL poly(dI-dC), 5 mM DTT, room temperature, 20 min; high values mean tight binding. The settings on record: protein: recombinant;recombinant; copies: 1;1; dsDNA, one strand shown. Put shortly:
as §1

In assay [4] the target is T2, POU2 (OCT2 POU domain);BOB1 (OBF1, OCA-B) (human;human, UniProt P09086;Q16633 175-386;1-256, |).
T2 sequence 1: T1 sequence
T2 sequence 2: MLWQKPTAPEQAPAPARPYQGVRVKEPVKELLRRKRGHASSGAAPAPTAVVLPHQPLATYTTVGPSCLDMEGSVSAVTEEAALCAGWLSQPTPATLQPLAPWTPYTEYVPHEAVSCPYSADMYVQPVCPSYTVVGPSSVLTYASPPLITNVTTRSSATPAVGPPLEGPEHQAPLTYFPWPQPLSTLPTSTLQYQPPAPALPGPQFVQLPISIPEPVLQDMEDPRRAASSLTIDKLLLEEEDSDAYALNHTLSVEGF
Described as above. The following applies: protein: recombinant;recombinant; copies: 1;1; dsDNA, one strand shown. In a few lines: as §1

This note sets out measurements from article PMC10812921, “Transcriptional Coactivator BOB1 (OBF1, OCA-B) Modulates the Specificity of DNA Recognition by the POU-Domain Factors OCT1 and OCT2 in a Monomeric Configuration”.

On to ATAAAAAC, for which the binding signal in assay [1] was 0.066 % of ANNNNAAN 8-mers; in assay [2] it was 0.0633 % of ANNNNAAN 8-mers; in assay [3], 0.0562 % of ANNNNAAN 8-mers; in assay [4], 0.0495 % of ANNNNAAN 8-mers.
Turning to AAGAGAAG, the binding signal was 0.0339 % of ANNNNAAN 8-mers in assay [1], 0.0403 % of ANNNNAAN 8-mers in assay [2], 0.0402 % of ANNNNAAN 8-mers in assay [3] and 0.0438 % of ANNNNAAN 8-mers in assay [4].
For AGCTGAAG, in that order: 0.0187 % of ANNNNAAN 8-mers, 0.0265 % of ANNNNAAN 8-mers, 0.025 % of ANNNNAAN 8-mers and 0.0223 % of ANNNNAAN 8-mers.
As for AATAAAAT, the binding signal in assay [1] was 0.214 % of ANNNNAAN 8-mers; in assay [2] it was 0.214 % of ANNNNAAN 8-mers; in assay [3], 0.185 % of ANNNNAAN 8-mers; in assay [4], 0.164 % of ANNNNAAN 8-mers.
On to AAACTAAT, for which the binding signal in assay [1] is 0.104 % of ANNNNAAN 8-mers; in assay [2], 0.129 % of ANNNNAAN 8-mers; in assay [3] it was 0.0808 % of ANNNNAAN 8-mers; in assay [4], 0.0925 % of ANNNNAAN 8-mers.
For the sequence AGGGCAAC, the binding signal in assay [1] is 0.0214 % of ANNNNAAN 8-mers; in assay [2], 0.0219 % of ANNNNAAN 8-mers; in assay [3] it was 0.0172 % of ANNNNAAN 8-mers; in assay [4] it was 0.0173 % of ANNNNAAN 8-mers.
The like results for AGCTCAAA were, in that order, 0.0252 % of ANNNNAAN 8-mers, 0.0213 % of ANNNNAAN 8-mers, 0.0242 % of ANNNNAAN 8-mers and 0.0264 % of ANNNNAAN 8-mers.
Consider AGCGAAAG, for which the binding signal in assay [1] was 0.0248 % of ANNNNAAN 8-mers; in assay [2] it was 0.0242 % of ANNNNAAN 8-mers; in assay [3], 0.0332 % of ANNNNAAN 8-mers; in assay [4] it was 0.0239 % of ANNNNAAN 8-mers.
For the sequence ACCTTAAG, the binding signal was 0.0198 % of ANNNNAAN 8-mers in assay [1], 0.0219 % of ANNNNAAN 8-mers in assay [2], 0.0187 % of ANNNNAAN 8-mers in assay [3] and 0.0281 % of ANNNNAAN 8-mers in assay [4].
The like results for AAGACAAC were, in that order, 0.0168 % of ANNNNAAN 8-mers, 0.019 % of ANNNNAAN 8-mers, 0.0195 % of ANNNNAAN 8-mers and 0.0157 % of ANNNNAAN 8-mers.
For the sequence ACCGAAAG, the binding signal in assay [1] was 0.0137 % of ANNNNAAN 8-mers; in assay [2], 0.0144 % of ANNNNAAN 8-mers; in assay [3], 0.0164 % of ANNNNAAN 8-mers; in assay [4], 0.0149 % of ANNNNAAN 8-mers.
On to ATGATAAC, for which the binding signal in assay [1] is 0.0339 % of ANNNNAAN 8-mers; in assay [2], 0.0489 % of ANNNNAAN 8-mers; in assay [3] it was 0.0332 % of ANNNNAAN 8-mers; in assay [4], 0.0479 % of ANNNNAAN 8-mers.
Take AAAATAAG: the binding signal in assay [1] was 0.13 % of ANNNNAAN 8-mers; in assay [2], 0.125 % of ANNNNAAN 8-mers; in assay [3], 0.148 % of ANNNNAAN 8-mers; in assay [4], 0.114 % of ANNNNAAN 8-mers.
For AATAAAAC, in that order: 0.0751 % of ANNNNAAN 8-mers, 0.0967 % of ANNNNAAN 8-mers, 0.0757 % of ANNNNAAN 8-mers and 0.0726 % of ANNNNAAN 8-mers.
With AATGAAAC, the binding signal was 0.0461 % of ANNNNAAN 8-mers in assay [1], 0.0719 % of ANNNNAAN 8-mers in assay [2], 0.0433 % of ANNNNAAN 8-mers in assay [3] and 0.0487 % of ANNNNAAN 8-mers in assay [4].
Take ATGTTAAG: the binding signal in assay [1] was 0.128 % of ANNNNAAN 8-mers; in assay [2], 0.146 % of ANNNNAAN 8-mers; in assay [3], 0.0835 % of ANNNNAAN 8-mers; in assay [4] it was 0.0966 % of ANNNNAAN 8-mers.
Take ACTACAAG: the binding signal was 0.0194 % of ANNNNAAN 8-mers in assay [1], 0.0201 % of ANNNNAAN 8-mers in assay [2], 0.0183 % of ANNNNAAN 8-mers in assay [3] and 0.0231 % of ANNNNAAN 8-mers in assay [4].
For the sequence ATAGTAAA, the binding signal in assay [1] is 0.12 % of ANNNNAAN 8-mers; in assay [2], 0.115 % of ANNNNAAN 8-mers; in assay [3] it was 0.128 % of ANNNNAAN 8-mers; in assay [4], 0.106 % of ANNNNAAN 8-mers.
As to ATACCAAC, the binding signal in assay [1] was 0.0244 % of ANNNNAAN 8-mers; in assay [2], 0.0276 % of ANNNNAAN 8-mers; in assay [3], 0.0242 % of ANNNNAAN 8-mers; in assay [4], 0.0215 % of ANNNNAAN 8-mers.
As to AGGTCAAC, the binding signal in assay [1] is 0.0198 % of ANNNNAAN 8-mers; in assay [2], 0.0288 % of ANNNNAAN 8-mers; in assay [3] it was 0.0269 % of ANNNNAAN 8-mers; in assay [4], 0.0289 % of ANNNNAAN 8-mers.
For ACTATAAG, the binding signal is 0.029 % of ANNNNAAN 8-mers in assay [1], 0.0339 % of ANNNNAAN 8-mers in assay [2], 0.03 % of ANNNNAAN 8-mers in assay [3] and 0.0314 % of ANNNNAAN 8-mers in assay [4].
With AAGTTAAC, the binding signal was 0.0347 % of ANNNNAAN 8-mers in assay [1], 0.038 % of ANNNNAAN 8-mers in assay [2], 0.0355 % of ANNNNAAN 8-mers in assay [3] and 0.0355 % of ANNNNAAN 8-mers in assay [4].
In the case of ACATGAAA, the binding signal in assay [1] is 0.0671 % of ANNNNAAN 8-mers; in assay [2], 0.0708 % of ANNNNAAN 8-mers; in assay [3], 0.0823 % of ANNNNAAN 8-mers; in assay [4], 0.0619 % of ANNNNAAN 8-mers.
In the case of AAAGCAAG, the binding signal in assay [1] was 0.04 % of ANNNNAAN 8-mers; in assay [2] it was 0.0368 % of ANNNNAAN 8-mers; in assay [3], 0.0457 % of ANNNNAAN 8-mers; in assay [4], 0.0421 % of ANNNNAAN 8-mers.
Consider ATCATAAT, for which the binding signal in assay [1] was 0.131 % of ANNNNAAN 8-mers; in assay [2], 0.164 % of ANNNNAAN 8-mers; in assay [3] it was 0.0706 % of ANNNNAAN 8-mers; in assay [4] it was 0.0636 % of ANNNNAAN 8-mers.
The like results for AGACAAAA were, in that order, 0.0675 % of ANNNNAAN 8-mers, 0.0489 % of ANNNNAAN 8-mers, 0.0808 % of ANNNNAAN 8-mers and 0.0322 % of ANNNNAAN 8-mers.
Take ATTTGAAG: the binding signal was 0.0713 % of ANNNNAAN 8-mers in assay [1], 0.0604 % of ANNNNAAN 8-mers in assay [2], 0.0909 % of ANNNNAAN 8-mers in assay [3] and 0.0545 % of ANNNNAAN 8-mers in assay [4].
ACGCGAAC: the binding signal is 0.0103 % of ANNNNAAN 8-mers in assay [1], 0.0121 % of ANNNNAAN 8-mers in assay [2], 0.0109 % of ANNNNAAN 8-mers in assay [3] and 0.0165 % of ANNNNAAN 8-mers in assay [4].
The like results for ATGACAAA were, in that order, 0.0622 % of ANNNNAAN 8-mers, 0.0639 % of ANNNNAAN 8-mers, 0.0539 % of ANNNNAAN 8-mers and 0.0479 % of ANNNNAAN 8-mers.
On to ATGACAAT, for which the binding signal was 0.0576 % of ANNNNAAN 8-mers in assay [1], 0.0737 % of ANNNNAAN 8-mers in assay [2], 0.0453 % of ANNNNAAN 8-mers in assay [3] and 0.0471 % of ANNNNAAN 8-mers in assay [4].
